Data taken from PubChem BioAssay (NCI).
This is part of a sample that, as a whole, favours compounds with a hit. Of some 79,000 tested, about 15% had one in any assay. Cut-off read from the data, not from the text of the source: active = growth inhibition above about 70%; inactive = the rest.

Experiments:
[1] = NCI Yeast Anticancer Drug Screen. Data for the rad50 strain (AID 155);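 note: 0% = growth of vehicle-only cultures of the same strain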; settings: S. cerevisiae rad50 strain growth inhibition; at 50.0 µM; hits give high values
Procedure, shortened: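 Cells are treated with compound, grown, and their growth is then scored against vehicle-only cultures of the same repair-deficient yeast strain.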

[2] = NCI Yeast Anticancer Drug Screen. Data for the mec2-1 strain (AID 157); settings: S. cerevisiae mec2-1 strain, at 50.0 µM, hits give high values
Procedure, shortened: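 Readout is yeast growth inhibition, normalised to vehicle-treated controls, in the mec2-1 strain exposed to compound.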

[3] = NCI Yeast Anticancer Drug Screen. Data for the sgs1 mgt1 strain (AID 161);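 note: 0% = growth of cultures given vehicle only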; settings: S. cerevisiae sgs1 mgt1 strain, at 50.0 µM, hits give high values
Procedure, shortened: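 Yeast cells carrying a defined DNA-repair defect were exposed to test compounds. Growth inhibition was measured relative to vehicle-treated controls.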

[4] = NCI Yeast Anticancer Drug Screen. Data for the cln2 rad14 strain (AID 165);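 note: 0% = growth equal to vehicle treated cultures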; settings: S. cerevisiae cln2 rad14 strain, at 50.0 µM, hits give high values
Procedure, shortened: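 Relative to vehicle controls, growth inhibition of compound-treated cln2 rad14 yeast was recorded.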

[5] = NCI Yeast Anticancer Drug Screen. Data for the bub3 strain (AID 167); settings: S. cerevisiae bub3 mutant strain, at 50.0 µM, hits give high values
Procedure, shortened: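 Part of a panel of yeast mutants defective in DNA damage repair or cell cycle regulation. Each strain is grown with compound, and inhibition is calculated relative to solvent-treated cultures.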

[6] = NCI Yeast Anticancer Drug Screen. Data for the mlh1 rad18 strain (AID 175); settings: S. cerevisiae mlh1 rad18 strain growth inhibition; at 50.0 µM; hits give high values
Procedure, shortened: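 Test agents were incubated with a yeast strain of defined genotype (DNA damage repair defect). Inhibition of growth was derived by comparison with vehicle-exposed cultures.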

Measured: growth inhibition

Cc1noc2c1NC(=O)OCC2
inactive: [1] 2.9% | [2] 1.45% | [3] -3.85% | [4] -2% | [5] 10.6% | [6] -15.1%

CCCCCCCCCCCCCCCCS
inactive: [1] -2.15% | [2] -16.4% | [3] 17.6% | [4] -6.6% | [5] 6.6% | [6] -4.8%

N#Cc1ccc(OC(=O)Nc2cccc(Cl)c2Cl)cc1
inactive: [1] -3.7% | [2] -25.4% | [3] 2.95% | [4] 15.7% | [5] 0.55% | [6] -9.45%

CC1(C(Cl)(Cl)Cl)C=C/C(=N\O)C(Cl)=C1 (stereo not given)
inactive: [1] -2.3% | [2] -10.7% | [3] -1.9% | [4] 4.95% | [5] -8.9% | [6] -7.75%

CCCCC(O)(CCCC)CC(C)C
inactive: [1] 8.4% | [2] 19.5% | [3] -2.4% | [4] -19.9% | [5] -16.7% | [6] 5.85%

NC(=S)N/N=C1\C(=O)N(CCc2ccccc2)C(=O)C1C(=O)NCCc1ccccc1 (stereo not given)
inactive: [1] -16.4% | [2] -27.7% | [3] -35.6% | [4] 14.1% | [5] -5.8% | [6] -15.2%

NC(Cc1ccccc1)C(=O)NCC(=O)Oc1ccc([N+](=O)[O-])cc1 (stereo not given)
inactive: [1] 36.5% | [2] 20.4% | [3] 20.1% | [4] 18.1% | [5] 2.35% | [6] 23.1%

NCC1(N2CCOCC2)C2CCCC21CNc1ccccc1 (stereo not given)
inactive: [1] -37.2% | [2] -46.1% | [3] -16% | [4] -4.65% | [5] -35.1% | [6] -21%

CN(C)CCOC(=S)S
inactive: [1] 1.85% | [2] -0.4% | [3] -9.3% | [4] 1.5% | [5] 10.3% | [6] -1%

O=[N+]([O-])c1cc(C(F)(F)F)ccc1Oc1cccc(C(F)(F)F)c1
inactive: [1] -13.4% | [2] 2% | [3] 5.6% | [4] -64.8% | [5] 42.6% | [6] 16.9%

COC(=O)C(=O)C(C(=O)C(=O)Nc1nc(=S)[nH][nH]1)c1nc2ccc([N+](=O)[O-])cc2[nH]c1=O (stereo not given)
inactive: [1] 36% | [2] 20.6% | [3] 11.1% | [4] -17.6% | [5] 22.4% | [6] 18.9%

CCCCCCCCCCCCCCCC/C(C)=C\C(=O)OC
inactive: [1] 3.8% | [2] 20.3% | [3] 22.9% | [4] -0.9% | [5] 28.9% | [6] 16.1%

CCC(CC)C(=O)NCC(=O)NO
inactive: [1] 2.25% | [2] 2.85% | [3] 1% | [4] -36% | [5] 0.6% | [6] 9.15%

CC(C)c1ccc(Cc2ccc(C(C)C)c(NC(=O)C(=O)Cc3cnc4ccccc4n3)c2C(C)C)c(C(C)C)c1NC(=O)C(=O)Cc1cnc2ccccc2n1
inactive: [1] -28.4% | [2] -18.4% | [3] -24.9% | [4] 14.3% | [5] -13.2% | [6] -28.8%

CC(C)N(C(=O)c1ccc([Si](C)(C)C)c(C(=O)N(C(C)C)C(C)C)n1)C(C)C
inactive: [1] 30.6% | [2] 19.8% | [3] 20.9% | [4] 9.4% | [5] 0.1% | [6] 28.5%

CC(=O)CC(C)(C)S(=O)(=O)Cc1ccccc1
inactive: [1] -3.4% | [2] 11.2% | [3] 6.9% | [4] -5.85% | [5] 19.4% | [6] 6.3%

O=C1NC(CN2CCCCC2)C(=O)NC1CN1CCCCC1 (stereo not given)
inactive: [1] -1.1% | [2] -13.4% | [3] 8.7% | [4] -8.7% | [5] -20.1% | [6] 0%

c1ccc(-c2nn(-c3ccccc3)[n+](-c3ccccc3)n2)cc1
inactive: [1] 5.4% | [2] 1.15% | [3] 21.9% | [4] 24.1% | [5] 30.7% | [6] 4.35%

O=C(O)c1ccccc1Sc1ccc([N+](=O)[O-])cn1
inactive: [1] 33.2% | [2] 5.1% | [3] 2.15% | [4] -15.8% | [5] 6.4% | [6] 44.7%

NC1C2CC3CC1CC(C2)O3 (stereo not given)
inactive: [1] -10.8% | [2] -8.1% | [3] -9.4% | [4] -68.5% | [5] 7.45% | [6] -14.3%
